IMPase cell inh: qHTS Assay for Identifying the Cell-Membrane Permeable IMPase Inhibitors; Inositol monophosphatase 1 (Rattus norvegicus), P97697; CHO-M1 cells, IP1 accumulation, HTRF TR-FRET ratio; inhibition (IP1 accumulation), % at 46.1 µM; 120,000 tested, under 10 active; AID 901, 2007; active means well fitted curve in the direction sought with a large enough effect in the signal ratio, not every such curve was filed as active; inconclusive means small, poorly fitted or top-dose-only effect, or a change in a side signal; inactive means no such curve, though single readings can be large or run the other way; the % refers to the signal ratio;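 further: cells stimulated with carbachol in lithium chloride buffer; plate controls were DMSO basal wells for no effect and reference inhibitor wells for full effect; higher means more IMPase inhibition seen as more IP1 and lower FRET ratio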
Target sequence (P97697 whole entry, looked up): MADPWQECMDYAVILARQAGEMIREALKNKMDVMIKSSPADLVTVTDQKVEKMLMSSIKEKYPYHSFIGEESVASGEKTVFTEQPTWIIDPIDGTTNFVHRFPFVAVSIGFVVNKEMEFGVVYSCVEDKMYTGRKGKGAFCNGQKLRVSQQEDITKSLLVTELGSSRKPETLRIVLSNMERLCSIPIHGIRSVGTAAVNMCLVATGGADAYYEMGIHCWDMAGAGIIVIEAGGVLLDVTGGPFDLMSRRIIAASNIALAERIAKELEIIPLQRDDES
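Measured: the HTRF emission ratio (665/620 nm) plus the 620 nm donor channel, each fitted to the Hill equation to give AC50. Cells were CHO-M1 given compounds up to 46 uM and a 30 min carbachol stimulation at 37C.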
HPGD block: qHTS Assay for Inhibitors of HPGD (15-Hydroxyprostaglandin Dehydrogenase); purified HPGD, NADH fluorescence kinetic, PGE2 substrate; Potency, µM, inactives show at the highest dose activity change, negative = inhibition, usual class: inhibitors; 4.3% of 150,000 active; AID 894, 2007; active means well fitted inhibition curve with a large enough effect, not every such curve was filed as active; inconclusive means small, poorly fitted or top-dose-only effect, or another doubt; inactive means no such curve, though single readings can be large or run the other way; further: potency means the concentration at half of the fitted maximal effect
Target sequence (P15428 whole entry, looked up): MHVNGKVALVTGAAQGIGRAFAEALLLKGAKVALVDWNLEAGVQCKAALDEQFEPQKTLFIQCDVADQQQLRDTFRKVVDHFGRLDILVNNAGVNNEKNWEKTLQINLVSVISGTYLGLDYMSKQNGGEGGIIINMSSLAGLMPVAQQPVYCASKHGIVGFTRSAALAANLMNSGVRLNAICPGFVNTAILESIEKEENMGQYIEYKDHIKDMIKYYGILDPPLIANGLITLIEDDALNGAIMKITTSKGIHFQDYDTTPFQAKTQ
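20 nM HPGD preincubated 15 min at room temperature with compound in 50 mM Tris-HCl pH 8, 0.01% Tween 20. Started with 1 mM NAD+ and 30 uM prostaglandin E2; NADH fluorescence (360/450 nm) read 5 times over 30-s intervals, last minus first.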
ALDH1A1 block: qHTS Assay for Inhibitors of Aldehyde Dehydrogenase 1 (ALDH1A1) | Aldehyde dehydrogenase 1A1 (Homo sapiens), P00352 | Purified ALDH1A1, NADH fluorescence, propionaldehyde substrate | Potency, µM (doses to about 75.3 µM), for the others: at the highest dose activity, negative = inhibition, hits mostly inhibitors | 7.3% of 220,000 active; active means well fitted inhibition curve with a large enough effect, not every such curve was filed as active; inconclusive means small, poorly fitted or top-dose-only effect, or another doubt; inactive means no such curve, though single readings can be large or run the other way;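 further: potency means the concentration at half of the fitted maximal effect; plate controls were no enzyme wells and a reference inhibitor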
PNC assembly inh: High Content Assay for Compounds that inhibit the Assembly of the Perinucleolar Compartment | PC3M PTB-GFP, PNC prevalence imaging, 16 h; stronger effect = lower value | activity change (PNC), negative = inhibition, % at 10 µM | 3.1% of 140,000 active | AID 2417, 2010;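 active means readout at or below -70, meaning at least 70% loss of cells showing the perinucleolar compartment, a nuclear body marking cancer cells; inconclusive means readout between -30 and a set limit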;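 further: plate controls were DMSO wells for no effect and camptothecin positive control wells for full effect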
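Read-out is percentage of cells bearing a perinucleolar compartment, from automated 20x imaging of fixed, Hoechst-stained PC3M PTB-GFP cells. Cells were seeded 4 h, then exposed 16 h to compound (23 nl of library stock) in duplicate plates.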
NPSR antag: qHTS Assay for Antagonists of the Neuropeptide S Receptor: cAMP Signal Transduction. Q6W5P4. CHO-NPSR cells, cAMP TR-FRET, antagonist mode. Potency, µM (doses to about 38.3 µM), for inactives: top-dose activity change, negative = inhibition, hits mostly inhibitors. 1% of 220,000 active. AID 1461, 2008; further: potency means the concentration at half of the fitted maximal effect; nearly all actives have a fitted effect of over 50% in size
IMPase Li inh: qHTS Assay for Identifying the Cell-Membrane Permeable IMPase Inhibitors: Potentiation with Lithium. CHO-M1 cells, IP1 TR-FRET (IP-One), carbachol + lithium. 0.35% of 210,000 active. Potency, µM (series often up to 59.4 µM), without a hit: at the highest dose activity, negative = IMPase inhibition, usual class: inhibitors;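 further: IP1 builds up when IMPase is blocked and the TR-FRET signal falls; potency means the concentration at half of the fitted maximal effect; plate controls were basal vehicle for no effect and high inhibitor control for full effect; nearly all actives have a fitted effect of over 50% in size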
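Concentration–response in CHO-M1 cells, lithium-potentiated; 30 min at 37C. IP1 detected by competitive TR-FRET after 10 min lysis at RT. Hill-fitted AC50.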
Numbers without * were called inactive; ? = inconclusive; . = no result given; [ ] = remark or other dose. Only some compounds are listed: those with a hit (about 11% of all), similar ones and a draw of the others. Unless noted, the call rests on the fitted dose curve; in most records, active means well fitted curve in the direction sought with a large enough effect; inconclusive means small, poorly fitted or top-dose-only effect, or another doubt; inactive means no such curve, though single readings can be large; an effect the other way counts as inactive or inconclusive. Unless noted, on the % scale 0 is the no-effect control and ±100 the full control effect.

SMILES	IMPase cell inh	HPGD block	ALDH1A1 block	PNC assembly inh	NPSR antag	IMPase Li inh
O=C(c1ccco1)N1CCN(CCOCCOc2cccc3ccccc23)CC1	0	3%	-11%	-80*	-12%[46.1 µM]	7%[38.3 µM]
COCCCNC(=O)CNC(=O)c1cn(-c2ccccc2OC)c(=O)c2ccccc12	.	.	0%	.	5%	-3%
CCCCN1C(=O)C2(NNc3ccccc3O2)c2ccccc21 (stereo not given)	3	32µM*	0.28µM*	?	-7%[46.1 µM]	47%[38.3 µM]
Cc1ccc(C)n1-n1cnc2sc(-c3ccccc3)cc2c1=O	15	28µM*	?	4	-26%[46.1 µM]	9%[38.3 µM]
CC1CCc2cc(F)ccc2N1S(=O)(=O)c1ccc(Cl)nc1 (stereo not given)	2	-19%	?	?	-23%	1%
N#C/C(=N\Nc1ccc(Cl)cc1)C(=N)N1CCCCC1	7	-23%	?	20	-19%[46.1 µM]	13%[38.3 µM]
CCOC(=O)c1c(-n2c(C)cc(C=O)c2C)sc2c1CCCC2	4	0%	?	74	?	3%[38.3 µM]
Cc1cc(C)nc(-n2nc(C)cc2NC(=O)CN2CCCC2)n1	.	.	?	.	-10%	10%
O=C(Nc1ccc(C2CC2(Cl)Cl)cc1)c1ccccc1Br (stereo not given)	.	16µM*	7%	-20	-36%	14%
CN1CCN(C(=O)CCc2ccc(S(=O)(=O)NC3CCCCC3)cc2)CC1	.	.	1%	.	7%	0%
Cc1ccc(NC(=S)NNC(=O)c2c(Cl)c(C)nn2C)cc1	.	-10%	?	?	4%	1%
CN(C)Cc1nc2c([nH]1)c(=O)n(C)c(=O)n2C	-1	-9%	0%	-26	-3%[46.1 µM]	2%[38.3 µM]
CC(C)(Oc1ccc(Cl)cc1)C(=O)NCc1ccco1	-3	-21%	13µM*	?	-5%[46.1 µM]	21%[38.3 µM]
Cc1ccc2[nH]c(=O)c(CN(Cc3ccc4c(c3)OCO4)Cc3nnnn3C3CCCC3)cc2c1	16	-27%	20µM*	-23	13µM*	-1%[38.3 µM]
CCOC(=O)c1cccc(NC(=O)C2CCCO2)c1 (stereo not given)	0	-16%	2%	?	-12%[46.1 µM]	23%[38.3 µM]
O=C(NCCO)c1ccc2c(c1)S(=O)(=O)c1ccccc1C2=O	-7	?	?	32	-15%[46.1 µM]	17%[38.3 µM]
COc1ccc(-c2nc3cc(NC(=S)NC(=O)Cc4ccccc4)ccc3o2)cc1	.	-14%	11µM*	-6	-38%	-30%
Cc1ccc(C2(C(F)(F)F)NC(=O)N3C(=C2C#N)Nc2ccccc23)cc1 (stereo not given)	2	-13%	1%	-10	-10%[46.1 µM]	23%[38.3 µM]
Cc1cccn2c(=O)c3cc(C(=O)NCCc4ccccc4)c(=N)n(CCCn4ccnc4)c3nc12	-5	.	5.6µM*	38	-27%[46.1 µM]	.
COc1ccc(C(C)=O)cc1CSc1nnc(Nc2ccc(C)cc2)s1	.	?	?	-113*	-10%	4%
Oc1c(N=NC(=S)Nc2ccccc2F)c2ccccc2n1Cc1ccc(F)cc1	.	.	16µM*	.	-17%	-4%
COC(=O)c1ccccc1NC=C1C(=O)OC2(CCCCC2)OC1=O	3	-16%	?	?	-13%[46.1 µM]	17%[38.3 µM]
Cc1ccccc1-n1c(SCC(N)=O)nc2sc(-c3ccccc3)cc2c1=O	1	-29%	?	?	?	10%[38.3 µM]
COc1ccc(CN(C(=O)c2nsc(Cl)c2Cl)C(C(=O)NC2CCCC2)c2ccc(C)cc2)cc1 (stereo not given)	.	-9%	13µM*	3	?	4%
Cc1cccc(N2C(=O)/C(=C/c3cccnc3)SC2=S)c1	.	.	.	.	-15%	.
CCOC(=O)C1=C(C)NC(=O)NC1c1ccccc1OCc1c(F)cccc1Cl (stereo not given)	1	-19%	?	-19	-16%[46.1 µM]	16%[38.3 µM]
CN(C)C(=O)c1ccc(Oc2ccc(C(=O)N(C)C)cc2)cc1	4	16µM*	?	27	0%[46.1 µM]	7%[38.3 µM]
CC1CC(C)(C)CC2(C1)NC(=S)N(c1ccccc1)N2 (stereo not given)	-5	-9%	16µM*	-17	-8%[46.1 µM]	28%[38.3 µM]
